Results taken from PubChem BioAssay (NCATS).
Records with an inconclusive call do not appear. Activity calls are given as the source filed them. Unless noted, the call rests on the fitted dose curve; in most records, active means well fitted curve in the direction sought with a large enough effect; inconclusive means small, poorly fitted or top-dose-only effect, or another doubt; inactive means no such curve, though single readings can be large; an effect the other way counts as inactive or inconclusive.

Assays:
[1] = target: Lysosomal acid glucosylceramidase (Homo sapiens) (UniProt P04062); test: Glucocerebrosidase-p2 (AID 348; in the data active means potency below about 10 µM; further: potency means the concentration at half of the fitted maximal effect); conditions: purified GBA, blue fluorogenic substrate, 40 min
In short: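 Normal human glucocerebrosidase (0.2 nM) with blue fluorogenic substrate (80 uM final) in citrate/phosphate pH 5.9 with 10mM sodium taurocholate, 0.01% tween-20; 40 min RT, NaOH/glycine stop; fluorescence Ex 365/Em 440; AC50 from a titration from 0.6 nM upwards.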

[2] = AP1 Signaling Pathway (AID 357; active means well fitted curve in either direction with a large enough effect, not every such curve was filed as active; further: on the % scale 0 is the no-effect control and ±100 the full control effect); conditions: ME-180 AP-1-bla reporter, EGF-induced, beta-lactamase ratio, 5 h; at 7.69 µM (top of the series) unless noted
In short: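 ME-180 cells with beta-lactamase reporter under AP-1 response element, stimulated with EC50 EGF; compounds tested in titration series, 5 h at 37 °C. CCF4 substrate added 2.5 h at room temperature; 460/530 nm emission ratio gave %activity and AC50.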

[3] = target: Cytochrome P450 1A2 (Homo sapiens) (UniProt P05177); test: p450-cyp1a2 (AID 410; calls by dose curve; further: potency means the concentration at half of the fitted maximal effect)
In short: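 O-Demethylation of luciferin 6' methyl ether by human CYP1A2 is monitored as luciferase luminescence. Substrate sits at Km (100uM); enzyme is 20nM. Values are scaled to 57 uM furafylline as maximal inhibition.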

[4] = NFAT Signaling Pathway (AID 444; active means well fitted curve in either direction with a large enough effect, not every such curve was filed as active;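 further: carbachol stimulus at about its EC50 of 1 µM final; on the % scale 0 is the no-effect control and ±100 the full control effect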); conditions: Jurkat NFAT-bla M1, carbachol, beta-lactamase ratio, 5 h; at 7.69 µM (top of the series) unless noted
In short: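 Jurkat cells with NFAT-driven β-lactamase reporter and co-expressed M1 receptor, stimulated with carbachol (final 1 uM, ~EC50), compound titration, 5 h at 37 °C. CCF4 loaded 1 h at RT; 460/530 nm ratio gave %activity and AC50.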

[5] = Stat Signaling Pathway (AID 446; active means well fitted curve in either direction with a large enough effect, not every such curve was filed as active;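 further: ME-180 cervical cancer cells given 40 pM IL-6 alongside compound; SIE-controlled beta-lactamase reporter measured as 460/530 nm FRET emission ratio; on the % scale 0 is the no-effect control and ±100 the full control effect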); conditions: ME-180 SIE beta-lactamase reporter, IL-6 stimulated, 5 h; at 7.69 µM (top of the series) unless noted
In short: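 FRET read-out (405 nm excitation, 460/530 nm emission) of a beta-lactamase reporter under a STAT-inducible element in ME-180 cervical carcinoma cells. Cells with compound receive 40 pM IL-6 for 5 h. Values are normalised to AC90 stimulation and AC90 JAK-inhibitor controls.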

[6] = target: Glucocorticoid receptor (Homo sapiens) (UniProt P04150); test: GR-GFP Redistribution (AID 450;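 active means compounds whose dose series gives a full or clear partial fitted curve of increased nuclear translocation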; further: potency means the concentration at half of the fitted maximal effect); conditions: U2OS GR-GFP nuclear translocation, laser cytometry, 2 h
[7] = target: Glucocorticoid receptor (Homo sapiens) (UniProt P04150); test: GR-EFC Redistribution (AID 451; calls by dose curve; further: potency means the concentration at half of the fitted maximal effect); conditions: CHO-K1 GR-EFC translocation, beta-gal luminescence, 2 h
In short: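 CHO-K1 cells expressing nuclear EA and GR-ED fragments of b-gal; compounds titrated up to 46 uM final, 2 h at 37 C. GR nuclear translocation read as complemented b-gal luminescence after 1 h RT detection.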

[8] = target: Mitogen-activated protein kinase 10 (Mus musculus) (UniProt Q61831); test: JNK3 AlphaScreen Assay (AID 530; active means well fitted curve in either direction with a large enough effect, not every such curve was filed as active;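 further: kinase came from lysate of stimulated human HepG2 cells; signal reports phosphorylation of biotinylated GST-cJun 1-79 at Ser73 with 10 µM ATP; on the % scale 0 is the no-effect control and ±100 the full control effect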)
In short: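 Activity was read by AlphaScreen after JNK3-containing HepG2 lysate (cytokine pre-activated) phosphorylated biotinylated GST-cJun with 10 uM ATP at room temperature. Phospho-Ser73 cJun antibody with Protein-A acceptor beads provided detection.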

[9] = target: 3',5'-cyclic-AMP phosphodiesterase 4B (Homo sapiens) (UniProt Q07343); test: qHTS Assay for Inhibitors of PDE-IV (AID 607; active means well fitted activation curve with a large enough effect in the main read-out, with a control signal flat, not every such curve was filed as active; further: % of control where 0% means no effect)
In short: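 Cell-based read-out of cAMP via a modified cyclic nucleotide-gated channel and membrane potential dye (535/590 nm) in HEK293 cells expressing PDE4 endogenously. Compounds tested up to 22.9 uM final; 100 uM RO 20-1724 reference.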

[10] = target: Cytochrome P450 2C9 (Homo sapiens) (UniProt P11712); test: qHTS Assay for Inhibitors and Substrates of Cytochrome P450 2C9 (AID 883); further: on the % scale 0 is the no-effect control and ±100 the full control effect; nearly all actives have a fitted effect of over 60% in size
In short: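 10nM CYP2C9 + 100uM Luciferin-H (=KM), 25mM KPO4; cpd 10 min 37C; NADPH regen, 60 min 37C; stop/detect with P450 Glo-Buffer 20 min; luminescence. Norm. to 57uM sulphaphenazole as full inhibition.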

[11] = target: Cytochrome P450 3A4 (Homo sapiens) (UniProt P08684); test: qHTS Assay for Activators of Cytochrome P450 3A4 (AID 885); further: nearly all actives have a fitted effect of over 65% in size
In short: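 Luminescent readout of luciferin formed from 25 uM Luciferin-PPXE (KM level) by 20 nM CYP3A4 in 200 mM KPO4, with 60 min NADPH-driven reaction at room temperature after 10 min compound exposure. Ketoconazole (57 uM) defined 100% inhibition.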

[12] = target: Cytochrome P450 2C19 (Homo sapiens) (UniProt P33261); test: qHTS Assay for Inhibitors and Substrates of Cytochrome P450 2C19 (AID 899); further: nearly all actives have a fitted effect of over 60% in size; further: potency means the concentration at half of the fitted maximal effect
In short: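 Luminescent read-out of luciferin formed from Luciferin-H EGE (10uM, equal to KM). Enzyme 5nM in 50mM KPO4; compound added, 10 min at 37C, then NADPH regenerating system for 60 min at 37C. Full inhibition defined by 57uM ketoconazole.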

[13] = Confirmation and Secondary Assay for Modulators of Hemoglobin Beta Chain Splicing at IVS2 654 locus (AID 910);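 further: HeLa cells stably carrying EGFP split by mutant beta-globin IVS2-654 intron; % of control where 0% means no effect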
In short: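 HeLa cells stably expressing EGFP interrupted by β-globin IVS2-654 intron, seeded overnight in Opti-MEM/2% FCS, then treated 2 days at 37 °C. Restored splicing read as total peak GFP intensity per well by laser scanning cytometry (488 nm excitation, 500–520 nm emission); 500 nM antisense PNA as control.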

[14] = Confirmation and Secondary Assay for Modulators of Hemoglobin Beta Chain Splicing at IVS2 705 locus (AID 930);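 further: HeLa cells stably expressing the EGFP-705 splicing reporter; GFP fluorescence per well restored by corrected splicing of the IVS2-705 intron in EGFP; % of control where 0% means no effect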
In short: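 Splice-correction reporter: EGFP cDNA split by beta-globin intron 2 bearing the 705 mutation, stably in HeLa. Compound incubation 2 days, 37C; fluorescent objects 5-250 µm summed per well.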

[15] = qHTS Assay for Lipid Storage Modulators (AID 1519; calls by dose curve); conditions: Drosophila S3 cells, BODIPY lipid droplet/cell ratio, laser cytometry, cells loaded with oleic acid; for activity change, negative = inhibition: at 57.5 µM (top of the series)
In short: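 Cells seeded at 5,000 per well were treated with compounds over a concentration series and loaded with oleic acid (400 uM, as added). Lipid droplet fluorescence (488 nm excitation, 500-530 nm channel) was read by laser-scanning cytometry and normalized to 20 uM Triacsin C.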

[16] = target: Ubiquitin carboxyl-terminal hydrolase 1 (Homo sapiens) (UniProt O94782); test: Inhibitors of USP1/UAF1: Pilot qHTS (AID 504865); further: nearly all actives have a fitted effect of over 35% in size; further: potency means the concentration at half of the fitted maximal effect
In short: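 In 50mM HEPES pH 7.8 containing 0.5mM EDTA, 1mM TCEP, 0.1 mg/ml BSA and 0.01% Tween-20, 1nM USP1/UAF1 is exposed to compound for 15 min, then Ub-Rho (150nM final) is added and fluorescence is read over time.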

[17] = qHTS Assay for Identification of Small Molecule Agonists for Hypoxia Response Element Signaling Pathway (AID 914; active means well fitted activation curve with a large enough effect in the signal ratio, with a control signal flat, not every such curve was filed as active; the % refers to the signal ratio; further: % of control where 0% means no effect); conditions: ME-180 (cervical carcinoma) HRE-bla reporter, beta-lactamase ratio, CoCl2, 17 h; activation: stronger effect = higher value
In short: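 Cells were plated overnight, pin-dosed with compound in a titration series, co-stimulated with EC50 CoCl2 and incubated 17 hours at 37 degrees Celsius. CCF4 substrate was then loaded, and AC50 values came from the 460nm/530nm ratio.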

[18] = target: Cytochrome P450 2D6 (Homo sapiens) (UniProt P10635); test: qHTS Assay for Inhibitors and Substrates of Cytochrome P450 2D6 (AID 891); further: potency means the concentration at half of the fitted maximal effect; nearly all actives have a fitted effect of over 60% in size
In short: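 Luminescent read-out of luciferin formed by 5 nM human CYP2D6 demethylating 30 uM Luciferin-ME EGE (Km level) over 60 min at room temperature after NADPH regeneration addition. Data normalized to full inhibition by 1.43 uM quinidine.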

[19] = measured here: cell count channel max response
[20] = measured here: lipid channel max response

Cytochrome P450 3A4 (Homo sapiens), sequence (P08684 whole entry, looked up): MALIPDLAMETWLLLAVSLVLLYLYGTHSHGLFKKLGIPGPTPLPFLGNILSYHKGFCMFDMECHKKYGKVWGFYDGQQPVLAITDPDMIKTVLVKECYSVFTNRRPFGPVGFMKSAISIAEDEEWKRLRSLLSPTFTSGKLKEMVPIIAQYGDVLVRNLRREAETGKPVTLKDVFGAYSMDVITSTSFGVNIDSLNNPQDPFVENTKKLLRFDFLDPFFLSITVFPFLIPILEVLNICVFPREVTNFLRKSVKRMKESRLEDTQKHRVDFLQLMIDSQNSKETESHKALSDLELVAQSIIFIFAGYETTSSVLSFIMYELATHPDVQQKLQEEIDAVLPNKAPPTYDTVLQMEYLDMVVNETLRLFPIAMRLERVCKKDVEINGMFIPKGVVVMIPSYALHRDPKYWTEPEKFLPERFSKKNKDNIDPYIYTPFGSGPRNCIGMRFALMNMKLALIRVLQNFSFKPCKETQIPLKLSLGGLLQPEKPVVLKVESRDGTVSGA
Cytochrome P450 1A2 (Homo sapiens), sequence (P05177 whole entry, looked up): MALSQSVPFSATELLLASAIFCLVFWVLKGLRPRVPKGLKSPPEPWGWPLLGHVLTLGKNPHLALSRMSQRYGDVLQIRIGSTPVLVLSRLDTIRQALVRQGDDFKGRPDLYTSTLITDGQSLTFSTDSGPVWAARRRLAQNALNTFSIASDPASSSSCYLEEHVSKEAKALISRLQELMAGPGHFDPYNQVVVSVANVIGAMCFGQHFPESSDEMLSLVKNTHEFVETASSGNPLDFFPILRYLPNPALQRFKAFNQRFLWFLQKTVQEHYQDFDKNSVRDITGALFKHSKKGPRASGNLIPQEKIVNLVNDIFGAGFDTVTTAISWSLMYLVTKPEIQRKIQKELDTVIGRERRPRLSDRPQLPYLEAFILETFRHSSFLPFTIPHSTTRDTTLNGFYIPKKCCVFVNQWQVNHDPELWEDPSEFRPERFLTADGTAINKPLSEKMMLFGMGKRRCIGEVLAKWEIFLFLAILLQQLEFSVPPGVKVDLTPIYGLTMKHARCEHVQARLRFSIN
Ubiquitin carboxyl-terminal hydrolase 1 (Homo sapiens), sequence (O94782 whole entry, looked up): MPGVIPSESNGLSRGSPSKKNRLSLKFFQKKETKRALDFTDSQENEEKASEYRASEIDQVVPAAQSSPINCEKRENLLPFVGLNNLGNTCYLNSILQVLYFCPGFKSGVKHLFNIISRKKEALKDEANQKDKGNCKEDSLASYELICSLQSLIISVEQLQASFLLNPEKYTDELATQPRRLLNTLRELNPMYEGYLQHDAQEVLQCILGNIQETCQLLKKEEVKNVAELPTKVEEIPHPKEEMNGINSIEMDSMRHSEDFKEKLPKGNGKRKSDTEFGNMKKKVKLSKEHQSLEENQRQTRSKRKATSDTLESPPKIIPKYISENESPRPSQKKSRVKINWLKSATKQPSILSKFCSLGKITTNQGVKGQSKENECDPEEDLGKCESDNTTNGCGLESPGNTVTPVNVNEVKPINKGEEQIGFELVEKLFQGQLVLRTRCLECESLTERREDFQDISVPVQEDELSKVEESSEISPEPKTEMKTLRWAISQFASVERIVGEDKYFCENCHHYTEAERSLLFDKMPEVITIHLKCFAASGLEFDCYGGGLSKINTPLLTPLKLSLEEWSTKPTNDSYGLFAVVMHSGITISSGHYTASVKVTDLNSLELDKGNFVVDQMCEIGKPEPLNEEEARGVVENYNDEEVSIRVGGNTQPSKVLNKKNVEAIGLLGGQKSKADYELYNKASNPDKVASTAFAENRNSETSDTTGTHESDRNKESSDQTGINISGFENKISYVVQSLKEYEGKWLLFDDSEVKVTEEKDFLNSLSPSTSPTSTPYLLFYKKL
Cytochrome P450 2C19 (Homo sapiens), sequence (P33261 whole entry, looked up): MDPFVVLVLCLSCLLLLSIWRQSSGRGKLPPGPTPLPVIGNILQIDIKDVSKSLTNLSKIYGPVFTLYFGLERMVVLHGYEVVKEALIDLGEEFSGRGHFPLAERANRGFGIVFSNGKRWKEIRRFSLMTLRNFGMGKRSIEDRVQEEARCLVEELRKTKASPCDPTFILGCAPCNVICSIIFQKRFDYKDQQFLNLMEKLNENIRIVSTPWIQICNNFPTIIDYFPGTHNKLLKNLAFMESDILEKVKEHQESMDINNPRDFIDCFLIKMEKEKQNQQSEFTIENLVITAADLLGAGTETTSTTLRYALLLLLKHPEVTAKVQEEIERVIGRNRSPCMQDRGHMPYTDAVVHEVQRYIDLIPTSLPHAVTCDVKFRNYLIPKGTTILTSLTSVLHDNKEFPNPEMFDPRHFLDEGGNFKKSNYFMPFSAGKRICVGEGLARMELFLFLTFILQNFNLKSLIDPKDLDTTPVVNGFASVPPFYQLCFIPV
Lysosomal acid glucosylceramidase (Homo sapiens), sequence (P04062 whole entry, looked up): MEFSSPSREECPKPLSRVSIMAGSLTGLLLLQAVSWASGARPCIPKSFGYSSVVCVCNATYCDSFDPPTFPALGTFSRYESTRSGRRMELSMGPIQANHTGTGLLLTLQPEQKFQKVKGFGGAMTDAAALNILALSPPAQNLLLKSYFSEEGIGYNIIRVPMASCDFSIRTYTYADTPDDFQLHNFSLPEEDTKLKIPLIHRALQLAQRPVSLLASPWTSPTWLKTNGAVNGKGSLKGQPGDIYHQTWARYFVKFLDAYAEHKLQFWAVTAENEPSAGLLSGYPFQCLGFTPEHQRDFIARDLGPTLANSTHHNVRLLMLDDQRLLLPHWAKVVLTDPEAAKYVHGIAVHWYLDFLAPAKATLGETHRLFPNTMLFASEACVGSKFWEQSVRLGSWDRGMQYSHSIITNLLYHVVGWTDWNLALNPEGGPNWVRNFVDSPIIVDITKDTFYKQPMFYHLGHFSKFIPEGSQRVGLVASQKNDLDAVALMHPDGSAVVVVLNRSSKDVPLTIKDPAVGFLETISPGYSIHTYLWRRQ
3',5'-cyclic-AMP phosphodiesterase 4B (Homo sapiens), sequence (Q07343 whole entry, looked up): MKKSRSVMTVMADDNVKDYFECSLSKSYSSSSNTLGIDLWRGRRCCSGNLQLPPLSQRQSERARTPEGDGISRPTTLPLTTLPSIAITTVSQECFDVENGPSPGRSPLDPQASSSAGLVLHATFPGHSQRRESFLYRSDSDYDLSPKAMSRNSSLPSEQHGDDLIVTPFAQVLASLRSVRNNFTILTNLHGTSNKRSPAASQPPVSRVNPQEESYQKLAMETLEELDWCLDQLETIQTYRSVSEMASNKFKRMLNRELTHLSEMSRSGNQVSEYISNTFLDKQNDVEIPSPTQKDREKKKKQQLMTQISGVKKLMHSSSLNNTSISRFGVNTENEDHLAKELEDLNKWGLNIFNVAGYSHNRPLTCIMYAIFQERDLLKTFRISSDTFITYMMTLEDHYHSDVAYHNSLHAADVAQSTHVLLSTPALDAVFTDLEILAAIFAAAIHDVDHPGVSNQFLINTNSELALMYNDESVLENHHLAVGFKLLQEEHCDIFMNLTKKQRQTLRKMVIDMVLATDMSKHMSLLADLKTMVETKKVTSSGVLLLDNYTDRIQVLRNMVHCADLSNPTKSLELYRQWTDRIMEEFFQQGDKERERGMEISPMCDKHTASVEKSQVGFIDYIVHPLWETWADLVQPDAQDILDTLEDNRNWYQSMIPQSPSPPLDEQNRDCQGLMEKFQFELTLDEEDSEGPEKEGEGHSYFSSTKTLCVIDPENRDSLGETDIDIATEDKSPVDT
Glucocorticoid receptor (Homo sapiens), sequence (P04150 whole entry, looked up, the tested form may be a part): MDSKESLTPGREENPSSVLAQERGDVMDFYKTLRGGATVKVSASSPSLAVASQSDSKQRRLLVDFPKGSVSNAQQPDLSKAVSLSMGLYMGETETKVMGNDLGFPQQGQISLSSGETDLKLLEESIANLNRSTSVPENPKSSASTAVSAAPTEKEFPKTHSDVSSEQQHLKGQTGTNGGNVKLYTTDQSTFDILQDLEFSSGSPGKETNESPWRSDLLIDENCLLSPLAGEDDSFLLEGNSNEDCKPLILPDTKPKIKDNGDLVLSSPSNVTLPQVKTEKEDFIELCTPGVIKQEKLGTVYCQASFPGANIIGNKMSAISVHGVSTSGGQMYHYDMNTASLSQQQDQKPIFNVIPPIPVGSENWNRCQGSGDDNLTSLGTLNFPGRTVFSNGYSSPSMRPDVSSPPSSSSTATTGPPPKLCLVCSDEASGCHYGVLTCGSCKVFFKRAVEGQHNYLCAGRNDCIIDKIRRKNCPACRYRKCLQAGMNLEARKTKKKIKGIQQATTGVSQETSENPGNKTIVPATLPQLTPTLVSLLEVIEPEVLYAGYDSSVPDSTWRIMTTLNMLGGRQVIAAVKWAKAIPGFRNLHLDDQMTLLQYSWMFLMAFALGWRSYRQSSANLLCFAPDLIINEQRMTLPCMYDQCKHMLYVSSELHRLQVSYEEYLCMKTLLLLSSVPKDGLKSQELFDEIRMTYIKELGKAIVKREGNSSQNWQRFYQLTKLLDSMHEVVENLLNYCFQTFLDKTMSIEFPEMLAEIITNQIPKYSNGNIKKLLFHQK
Cytochrome P450 2C9 (Homo sapiens), sequence (P11712 whole entry, looked up): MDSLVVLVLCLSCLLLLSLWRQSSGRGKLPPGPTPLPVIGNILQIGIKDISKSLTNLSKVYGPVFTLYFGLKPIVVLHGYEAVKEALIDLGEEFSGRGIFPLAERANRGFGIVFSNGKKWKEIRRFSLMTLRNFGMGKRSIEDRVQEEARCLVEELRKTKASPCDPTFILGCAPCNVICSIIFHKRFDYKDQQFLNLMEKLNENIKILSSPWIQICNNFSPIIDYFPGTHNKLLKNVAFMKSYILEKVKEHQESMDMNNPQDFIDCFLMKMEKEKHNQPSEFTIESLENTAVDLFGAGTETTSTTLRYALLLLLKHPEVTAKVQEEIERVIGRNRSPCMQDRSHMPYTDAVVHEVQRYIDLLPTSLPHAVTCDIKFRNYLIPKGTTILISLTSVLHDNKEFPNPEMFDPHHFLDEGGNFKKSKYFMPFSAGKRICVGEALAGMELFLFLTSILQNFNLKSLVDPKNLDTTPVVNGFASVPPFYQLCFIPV

Structure (SMILES) | Potency [1] | activity change, negative = inhibition [2] | Potency [3] | activity change, negative = inhibition [4] | activity, negative = inhibition [5] | Potency [6] | Potency [7] | Potency [8] | Potency [9] | activity change, negative = inhibition [10] | Potency [11] | Potency [12] | Potency [13] | outcome [14] | activity change, negative = inhibition [15] | max response [15, 19] | max response [15, 20] | Potency [16] | activation [17] | Potency [18]
CN(C)C(=O)c1ccc(-c2nc(N(C)C)c3ccccc3n2)cc1 | > 11.4 µM (inactive) | -11.7% (inactive) | 10 µM (active) | 16.5% (inactive) | 2.64% (inactive) | > 46 µM (inactive) | > 46 µM (inactive) | inactive | inactive | 29.4% [at 2.29 µM] (inactive) | inactive | inactive | inactive | inactive | 8.51% (inactive) | 8.15% | 13.9% | inactive |  | 
COc1ccccc1-c1ccc2ncnc(N(C)C)c2c1 | > 11.4 µM (inactive) | -19.5% (inactive) | 1.26 µM (active) | -2.93% (inactive) | -12.7% (inactive) | > 46 µM (inactive) | > 46 µM (inactive) | inactive |  |  | inactive | 0.501 µM (active) | inactive | inactive | 4.68% (inactive) | -12.6% | -7.7% |  |  | 
COc1ccc2[nH]cc(CCNc3cc(-c4ccoc4)ncn3)c2c1 | > 11.4 µM (inactive) | -5.94% (inactive) | 0.631 µM (active) | 2.58% (inactive) | 2.87% (inactive) | > 46 µM (inactive) | > 46 µM (inactive) | inactive | inactive |  | inactive | 5.01 µM (active) | inactive | inactive | 11% (inactive) | 6.67% | 17.6% | inactive |  | 
COc1ccccc1CNc1ccnc(-c2ccccc2C(F)(F)F)n1 | > 11.4 µM (inactive) | -18.3% (inactive) | 10 µM (active) | -19.1% (inactive) | 4.24% (inactive) | > 46 µM (inactive) | > 46 µM (inactive) | inactive | inactive |  | inactive |  | inactive | inactive | 5.29% (inactive) | -3.33% | 2.88% | 20 µM (active) | -5.47% (inactive) | 
CN(C)Cc1ccccc1-c1nc(N(C)Cc2ccco2)c2ccccc2n1 | > 11.4 µM (inactive) | 9.21% (inactive) | 0.794 µM (active) | -18.4% (inactive) | 3.87% (inactive) | > 46 µM (inactive) | > 46 µM (inactive) | inactive |  |  | inactive |  | inactive | inactive | 6.11% (inactive) | 17.4% | 24.7% | inactive |  | 0.794 µM (active)
